Assay results as given in the supplement of paper PMC12669032.
A number with no mark means an inactive call.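 Rule for the calls: active = AUC reduced over 20% with Padj below 0.05 in at least 2 of 3 replicates; inactive = otherwise.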

How the values were obtained:
Test in all cases: growth AUC relative to DMSO control (median of replicates) (fraction); higher = more growth (less inhibition), active = hit call of the paper
Details in all cases: 20 µM; 24 h
Coprococcus comes = test system: Coprococcus comes
Procedure, shortened: (§1)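 Each value is the median of three biological replicates, grown on separate days, of a gut bacterial monoculture incubated anaerobically at 37 °C in mGAM with 20 µM compound (1% DMSO). Cultures started at OD600 0.05 and were read at OD600 hourly for 24 h, with the minimum OD set to 0. Area under the growth curve was normalised to the plate median of solvent-only wells, or to row and column medians on the industrial chemical plate.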

Escherichia coli ED1a = test system: Escherichia coli ED1a
Procedure, shortened: as §1

Escherichia coli IAI1 = test system: Escherichia coli IAI1
Procedure, shortened: as §1

Eubacterium rectale = test system: Eubacterium rectale
Procedure, shortened: as §1

[1] = test system: Fusobacterium nucleatum subsp. animalis
Procedure, shortened: as §1

Lactobacillus gasseri = test system: Lactobacillus gasseri
Procedure, shortened: as §1

Lactobacillus paracasei = test system: Lactobacillus paracasei
Procedure, shortened: as §1

Odoribacter splanchnicus = test system: Odoribacter splanchnicus
Procedure, shortened: as §1

[2] = test system: Parabacteroides distasonis
Procedure, shortened: as §1

Parabacteroides merdae = test system: Parabacteroides merdae
Procedure, shortened: as §1

Roseburia intestinalis = test system: Roseburia intestinalis
Procedure, shortened: as §1

Streptococcus salivarius = test system: Streptococcus salivarius
Procedure, shortened: as §1

Compound	growth AUC (Coprococcus comes)	growth AUC (Escherichia coli ED1a)	growth AUC (Escherichia coli IAI1)	growth AUC (Eubacterium rectale)	growth AUC [1]	growth AUC (Lactobacillus gasseri)	growth AUC (Lactobacillus paracasei)	growth AUC (Odoribacter splanchnicus)	growth AUC [2]	growth AUC (Parabacteroides merdae)	growth AUC (Roseburia intestinalis)	growth AUC (Streptococcus salivarius)
CCc1nc2ncnn2c(N)c1CCCC(=O)O.Cl	1.02	1.02	1.05	1.07	1.13	0.975	1.1	0.952	0.991	0.997	0.991	1.01
c1ccc2[nH]c(-c3cscn3)nc2c1	0.96	1.01	0.989	0.878	0.97	1	0.991	0.962	0.974	0.972	0.998	0.937
CC(C)(c1cc(Br)c(O)c(Br)c1)c1cc(Br)c(O)c(Br)c1	0.41 (active)	1.04	0.997	0.0259 (active)	0.465 (active)	0.136 (active)	0.0653 (active)	0.0465 (active)	0.0802 (active)	0.151 (active)	0.0954 (active)	0.144 (active)
CC(C)OC(=O)c1cc(C(=O)OC(C)C)cc([N+](=O)[O-])c1	0.97	0.998	0.988	0.972	0.98	0.968	0.964	1.06	0.963	0.921	0.974	0.992
Clc1ccc(C(c2ccccc2Cl)C(Cl)Cl)cc1 (stereo not given)	1.03	1	0.978	0.952	1.01	0.496	1.04	1.02	0.615 (active)	0.976	0.911	0.966
Cc1cccc(C)c1O	1	1.04	1	0.923	0.993	1.06	0.978	0.943	0.995	0.995	0.942	0.968
Cc1cc(C)cc(OCC(C)Nc2nc(N)nc(C(C)(C)F)n2)c1 (stereo not given)	0.958	0.948	0.956	1.05	0.813	0.974	0.993	0.992	0.835	0.87	0.971	0.967
CCNc1nc(NC(C)(C)C)nc(OC)n1	1.03	1.04	1.03	1.06	1.01	1.03	1.01	1.07	1.07	0.99	1.05	1
CCOCOc1ccc(C(=O)Nc2cccc(Cl)c2Cl)cc1	0.977	0.977	0.953	0.961	0.901	1.05	0.985	0.975	0.976	0.961	1	0.989
COc1ccccc1C(=O)NS(=O)(=O)c1ccc(C(=O)NC2CC2)cc1	0.995	1.03	1.02	0.97	1.01	1.21	1	0.989	1.03	1.01	0.978	1.01
O=C(O)c1cccc2nnsc12	0.996	0.989	0.991	1.01	0.982	0.936	0.909	1.03	0.999	0.998	0.989	1.01
O=C(O)COc1cccc(Cl)c1Cl	1.01	0.987	1.01	1.04	1.12	1.11	0.898	0.92	0.994	0.986	1.15	0.973
COC(=O)c1ccccc1S(=O)(=O)NC(=O)n1nc(OCC(C)O)n(C)c1=O (stereo not given)	0.991	0.99	0.991	1.08	1.02	1.01	1.03	0.943	1.03	0.996	1.01	1
c1ccc2c(c1)-c1cccc3c1c-2cc1ccccc13	1.01	0.985	1.01	1.03	1.08	1.02	0.998	1.07	1.31	1.05	0.998	1.03
O=C=NC1CCC(CC2CCC(N=C=O)CC2)CC1 (stereo not given)	1.08	1.02	1.03	0.973	1.05	0.921	1.12	1.06	1	1.02	1.06	1.01
Cc1cc(C)cc(O)c1	1.02	0.953	0.984	0.95	0.923	1.01	0.958	0.988	1.01	0.988	1.03	1.03
FC(F)(F)/N=C1\SC(=Nc2ccccc2)N(c2ccccc2)\C1=N\C(F)(F)F	0.983	0.962	0.96	1.3	0.653	0.903	1.09	1.13	0.949	0.908	0.922	0.946
c1ccc(Sc2ccccc2)cc1	1.02	1.03	0.967	1.02	1.08	1.1	1.04	0.503	1.01	1	1.13	0.994
CON=C(Cc1cccnc1)c1ccc(Cl)cc1Cl	0.94	1	0.986	0.919	1.03	1.03	1.18	0.821	1.04	1.01	1.05	0.997
O=c1cccc2n1CCn1c-2cccc1=O	1.01	0.992	0.968	0.956	0.971	0.982	1.02	0.982	1.04	1.01	0.991	1.02
Cc1cc(N(C)C)nc(Cl)n1	0.97	1.02	0.992	1.06	1.11	0.947	0.99	0.998	1.03	0.998	1.01	1.04
CCc1cc(C(=O)O)cc(CC)c1C1C(=O)N2CCOCCN2C1=O	1	1.02	1.02	1.01	1.11	1.11	1.04	1.13	0.99	1.04	0.952	1
COC(=O)COc1ccc(Cl)cc1C	1.04	0.969	1.01	0.979	1.03	1.01	1.03	1.01	1.01	1.03	0.975	1.01
Cc1cc(C)c(C2=C(O)C3(CCCC3)OC2=O)c(C)c1	0.981	0.997	1.01	0.996	0.947	1.09	1.02	0.563 (active)	0.622 (active)	1	1.02	0.985
CCC(C)c1cc([N+](=O)[O-])cc([N+](=O)[O-])c1OC(=O)OC(C)C (stereo not given)	0.867	0.911	0.929	1.02	0.611 (active)	0.859	0.951	1.09	0.979	0.929	0.692 (active)	0.901
